USP30 block: inhibitors of human USP30 deubiquitinase. purified USP30, Ub-rhodamine cleavage fluorescence. 47,000 tested, 5.3% active. inhibition, % at 25 µM
USP28 inh: inhibitors of human USP28 deubiquitinase; Q96RU2; purified USP28, Ub-rhodamine cleavage fluorescence, 30 min; inhibition, % at 25 µM; 47,000 tested, 3% active; AID 1645857
USP17 inh: blocks human USP17 ubiquitin-rhodamine cleavage; 47,000 tested, 6.5% active; inhibition, % at 50 µM; purified USP17, Ub-rhodamine cleavage fluorescence, 3 h; A8MUK1
Of the large screens only hits and unclear results are named; the others gave an inactive call. Rows were chosen to be rich in hits. Some 11% of all compounds tested hit in one or more screens of this group. Rule as the data show it: active = inhibition above about 30%; inactive = the rest.

Cc1ccc2nc(CN(C)c3ccccc3)cc(=O)n2c1	USP17 inh 36
Cc1ccc(-c2cc(C(=O)N3CCc4ccccc4C3)nn2C2CCS(=O)(=O)C2)cc1 (stereo not drawn)	USP30 block 31
COC(=O)c1sccc1NC(=O)c1cccs1	USP17 inh 30
CC(=O)N1CCc2cc(S(=O)(=O)NCc3ccc(C)cc3)ccc21	USP17 inh 56.9
Cc1nnc2ccc(-c3noc(Cc4cccc(F)c4)n3)cn12	none (no result: USP17 inh)
COc1ccccc1Nc1ncc(C(=O)N(C)Cc2ccccc2)c2ccccc12	none
Cc1cc(F)ccc1NC(=O)c1ccc2noc(-c3ccccc3)c2c1	none
COc1cc2c(=O)n(CCC(=O)NCc3ccccc3)c(=O)n(CC(=O)NC3CCCCC3)c2cc1OC	none
Cc1cccc(NC(=O)Nc2ccccc2SCc2cc(=O)n3ccccc3n2)c1	none (no result: USP17 inh)
CC(C)c1ccc(NC(=O)CCNS(=O)(=O)c2ccc3c(c2)CCC(=O)N3)cc1	none
CC(C)(O)c1cc(CC2(NC3CCCCC3)COC2)no1	none
O=S(=O)(Nc1ccccc1-c1ccccc1)c1ccccc1F	none
COc1ccc(C(=O)Nc2nc(-c3ccc4c(c3)NC(=O)CO4)c(C)s2)cc1OC	USP17 inh 57.7
COc1ccccc1NC(=O)NCCc1cn(C)c2ncccc12	USP28 inh 37.5
O=S(=O)(Nc1nc2ccc(S(=O)(=O)N3CCCC3)cc2s1)c1ccc(F)cc1	none
Cc1cccc(NC(=O)c2nn(C)c3ccccc3c2=O)c1	USP30 block 37, USP17 inh 64
O=C(NC1CCCCC1)C1CCN(c2ccc(N3CCCCC3)nn2)CC1	none
CCOC(=O)N1CCC(NC(=O)c2nnn(-c3ccccc3)n2)CC1	none
Cc1ccccc1[C@H]1C[C@@H](O)[C@@H](O)[C@@H]1NC(=O)COc1ccccc1	USP30 block 39.3
CCOc1ccc(C(=O)Cn2c(=O)n(CC3CCCO3)c(=O)c3cc(OC)c(OC)cc32)cc1Cl (stereo not drawn)	USP17 inh 71.1
COc1cc2c(=O)n(CCC(=O)NC3CCCC3)c(=O)n(CC(=O)Nc3ccc(C)c(F)c3)c2cc1OC	USP30 block 33.7
COc1ccc2[nH]c(C(=O)NCc3cccc(F)c3)c(N3CCCC3=O)c2c1	none
CCC(=O)Nc1ccc(-n2cnc(C(=O)NC3CC3)c2)nc1	none
COc1ccc(-c2cc(N3CCC(NC(=O)c4ccccc4)C3)n[nH]2)cc1 (stereo not drawn)	USP17 inh 55.9
O=C(Nc1cc(Cl)ccc1-n1cncn1)c1ccc(-n2cccn2)cc1	none
O=C(Nc1cccc(Cl)c1Cl)N1CCCN(Cc2ccc(F)cc2)CC1	none
Cc1ccc(S(=O)(=O)N(C)CCCC(=O)Nc2ccc(Cl)cc2)cc1	none
Cc1sc(-c2ccncc2)nc1OC(=O)c1ccc(F)cc1F	none
CN(C)c1ncnc2c1ncn2[C@@H]1CC[C@@H](NC(=O)CC2CCCC2)[C@H](O)[C@H]1O	none
CN(Cc1cc(=O)n2ccsc2n1)c1ccccc1	none
Cc1cccc(NS(=O)(=O)c2cnc(N)nc2)c1C	none
COc1ccc(N(C)S(=O)(=O)c2cccc(C(=O)OC(C)C(=O)Nc3cccc(C(C)=O)c3)c2)cc1 (stereo not drawn)	none
O=C(NC1CCCc2ccccc21)c1cc(Cl)ccn1 (stereo not drawn)	none (no result: USP17 inh)
COc1ccc(OCC(=O)Nc2ccc(C)c(OCc3cc(=O)n4ccccc4n3)c2)cc1	USP17 inh 50.1
Cc1ccccc1S(=O)(=O)N1CCC2(CC1)OC(C(=O)N1CCCC1)Cn1ccnc12 (stereo not drawn)	none
COc1cccc(C(=O)N2CCN(C3CCN(Cc4c(C)noc4C)CC3)C(=O)C2)c1C	none
c1ccc(CNc2ccc(-c3nc(-c4ccccc4)no3)nn2)cc1	none
CCOc1ncccc1C(=O)N1CCCCC1c1ccn2nccc2n1 (stereo not drawn)	none
Cc1ccc(CN2C(=O)c3cc4ccccc4n3CC2(C)C(=O)NCc2ccccc2)o1 (stereo not drawn)	USP17 inh 64
COc1ccc(C(=O)N2CCN(Cc3cc(=O)n4ccccc4n3)CC2)cc1	USP30 block 35.8
Cn1ccnc1CN1CCOC[C@H]1c1ncc(-c2ccccc2)[nH]1	none
O=C(NCCC(=O)N1CCCCC1c1nc2ccccc2s1)c1ccco1 (stereo not drawn)	none
Cc1cccc(CN2CCC3(CCCN(C(=O)c4cnccn4)C3)C2)n1 (stereo not drawn)	none
O=C(Cn1c(=O)c2sccc2n(Cc2ccc([N+](=O)[O-])cc2)c1=O)NCCc1ccccc1	USP30 block 50
O=C(CCCn1c(=O)c2sccc2n(Cc2ccc(F)cc2)c1=O)NCc1ccco1	none
O=S(=O)(c1ccc2nc(NC3CCCC3)cnc2c1)N1CCCCC1	none
O=C(/C=C/c1ccc2c(c1)OCO2)NCCCn1ccnc1	none

Screens (PubChem)
